Assay results taken from the supplement of paper PMC6555819.

Experiments:
Assay in all cases: PBM binding z-score (relative to random genomic background probes); higher = stronger binding; sequences stand for … in GC…GCGATTGACAGCGTAGAATGAAGG
[1] = system: RARb homodimer (NR concentration 270 nM)
How it was run: (§1)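 Ligand-free nuclear receptor dimers were applied to custom Agilent 4×180K protein-binding microarrays whose double-stranded probes carried direct-repeat seeds, single-nucleotide variants, half-site ablations and random human genomic background sequences in 34-nt variable regions. Incubation lasted 1 h. Binding z-scores were computed against the random background probes from regression-normalized fluorescence.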

[2] = system: RARg:RXRa (NR concentration 270 nM, RXRa partner concentration 90 nM)
How it was run: as §1

[3] = system: RARg homodimer (NR concentration 270 nM)
How it was run: as §1

[4] = system: RXRa DBDmut IVT, anti-RXR (DBD mutation: RXRa K156A/R161A, NR concentration 90 nM)
How it was run: as §1

[5] = system: RXRa homodimer (NR concentration 180 nM)
How it was run: as §1

[6] = system: THRa:RXRa (NR concentration 90 nM, RXRa partner concentration 90 nM)
How it was run: as §1

[7] = system: THRa homodimer (NR concentration 90 nM)
How it was run: as §1

[8] = system: VDR homodimer (NR concentration 270 nM)
How it was run: as §1

| Sequence | PBM binding z-score [1] | PBM binding z-score [2] | PBM binding z-score [3] | PBM binding z-score [4] | PBM binding z-score [5] | PBM binding z-score [6] | PBM binding z-score [7] | PBM binding z-score [8] |
| --- | --- | --- | --- | --- | --- | --- | --- | --- |
| CGAACGAGGGCATGAGTTGTTAGCAAATGCCGAT | 0.54 | 0.951 | 1.44 | 2.23 | 0.556 | 1.08 | -0.284 | 1.12 |
| ATCTCTAGGTAAAGAAAGTTCAGTGAATGCAAAT | 2.33 | 1.43 | 1.59 | 0.781 | 0.876 | 1.22 | 0.318 | 1.71 |
| CCAGACAGGTGTAAGGTAACTCAGTCTGGTACGC | -0.201 | -0.0982 | -0.292 | 0.0922 | -0.0847 | 1.59 | 1.21 | 0.39 |
| CCGACTGGGGCATAAGGCTACCATAAGCCAGCCC | 0.172 | -0.0263 | 0.171 | -0.797 | -0.16 | -0.225 | -0.406 | -0.345 |
| TGTAGCAGGCCAGAGGGTCACTCAAGAGGTACGG | 2.85 | 2.8 | 2.7 | -1.32 | 2.64 | 1.59 | -0.464 | 0.427 |
| ATCTGTAGGTTACATCCGGGTCATTCAGGCTATG | 3 | 3.79 | 2.18 | 1.17 | 3.04 | 3.81 | 2.84 | 2.67 |
| CAAACTAGGCCAAAGGTCAAAGTCGAGCCAACCA | 4.89 | 6.83 | 5.59 | 1.38 | 7.49 | 3.93 | 0.417 | 1.61 |
| TCTCGTTGGTCAAAGGTCACACACTCGAAATGCG | 5.23 | 7.05 | 6.09 | 1.99 | 8.17 | 4.2 | 2.63 | 2.94 |
| CCTAGCAGGCCAGGGTCACTCACGCATTTCGCTT | 2.64 | 2.79 | 2.22 | 0.414 | 3.32 | 2.63 | 1.32 | 1.73 |
| AGTCACAGTTCATCTAGGTAACGTAAGATATGCT | 1.67 | 2.47 | 2.66 | 3.33 | 2.05 | 2.13 | 0.362 | 3.1 |
| CGTGCTAGGTCAATGGTCAGCTAAAGCAGCTCGC | 2.95 | 3.8 | 4.95 | 1.67 | 2.31 | 2.23 | 0.655 | 0.301 |
| ACTAGCCGGCCAAGGGTCACTCAAGATTAGTCCG | 3.6 | 3.96 | 3.47 | -0.0861 | 3.65 | 2.5 | 0.383 | 0.509 |
| CTTACTGGGCCATTCAGAGGTCATTGATCATATG | 4.12 | 4.5 | 3.62 | 1.88 | 4.04 | 3.24 | 1.61 | 3.73 |
| ACTATTAGTTCAGACGAGGGCAACCGATAGGTTG | 2.05 | 1.74 | 1.88 | 2.26 | 0.943 | 4.09 | 0.384 | 2.44 |
| TTACCAAGGTGAAAAGTCGTTGATGCACGCCTTG | 0.298 | 0.676 | 0.264 | -0.185 | 1.15 | 1.37 | 0.0466 | -0.327 |
| TCTATTAGTTGGTTAGGGCAACCGAAACAGCGGA | 0.686 | 0.47 | 0.667 | 0.779 | 0.412 | 0.638 | 0.431 | 0.587 |
| GTAACGAGGGCATTCGAGTTGATAGCATGGCGAT | 0.944 | 1.34 | 1.45 | 2.91 | 0.914 | 3.18 | -0.244 | 3.97 |
| CCAGACAGGTGAAAGGTAACGCAGTCTGGTACGC | 1.03 | 1.46 | 0.723 | -0.16 | 2.42 | 1.08 | -0.07 | -0.146 |
| TCTAGCAGGCCAAAGGGTCACTCAAGAGGTACGG | 4.55 | 4.65 | 4.35 | 0.568 | 4.24 | 2.51 | -0.172 | 1.2 |
| AGTCAAAGTTCAGGTCGAGGTAACGTAAAGCACG | 3.87 | 4.95 | 4.97 | 3.14 | 3.08 | 4.18 | 2.7 | 2.75 |
| ACTATTAGTCGAGACGAGGGCAACCGATAGGTTG | 0.973 | 0.43 | 0.663 | 0.357 | 0.46 | 0.977 | 0.0699 | 0.358 |
| ATCGAAAGGTCGAGGTGTGTATAGAGAAAGGGAA | 2.82 | 4.23 | 4.18 | 0.84 | 4.06 | 2.05 | 0.277 | 0.444 |
| TCTCGGAGGACACGAAGGTCGGAGCTTTCCAGAG | 1.42 | 1.23 | 1.5 | 0.608 | 0.322 | 1.64 | 0.121 | 0.0854 |
| CCGACTGGGGCAAAGGTTACTATACTCAGTACGA | 1.74 | 2.75 | 1.37 | 0.148 | 2.8 | 1.44 | -0.197 | 0.164 |
| AGAATGAGGTTAAAATCAGGGAAACAGAATACAT | 0.545 | 1.94 | 1.31 | 1.51 | 2.62 | 2.4 | 0.43 | 0.808 |
| TCATATAGGTAAAAGGTGGAAGTCGGTGTGGTAA | 0.589 | 0.466 | -0.0176 | 1.55 | 1.54 | 0.305 | 0.294 | 0.281 |
| CGAACTAGGCCATTGACAGGACAGTGAATAGTAA | 0.319 | 0.281 | 0.586 | 0.349 | 0.0322 | 0.198 | -0.102 | -0.193 |
| AGAATGAGGTTACGAAAGATCAGGGAAACGCTTG | 0.671 | 2.26 | 1.68 | 1.11 | 2.73 | 2.89 | 0.487 | 0.194 |
| CTAACGAGGGCATGAGTTGATAGCAAATGCCGAT | 0.671 | 1.31 | 1.61 | 2.41 | 1.06 | 1.2 | 0.0031 | 1.43 |
